Sampled rows, rich in hits. Any-hit rate of the full collection: about 3.4%.
FBW7 act: human FBW7 E3 ligase activation, primary screen | AID 1259310 | Q969H0 | hit rate 0.13% among 650,000 | AlphaScreen FBW7–phospho-cyclin E peptide binding, activator screen | normalized activity (activation), % at 26.1 µM; in the data active means normalized activity above about 1.9%;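 further: purified mutant Fbw7 with reduced substrate affinity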
MITF inh: human MITF inhibition, primary screen; O75030; AlphaScreen MITF homodimerization, bead proximity signal; inhibition, % at 2.6 µM; hit rate 0.91% among 650,000; in the data active means inhibition above about 50%
TEAD-YAP inh: TEAD-YAP interaction inhibition | HEK-TIYL cells, TEAD-Gal4/YAP UAS-luciferase luminescence | inhibition, % at 9.12 µM | hit rate 1.4% among 640,000 | AID 1259422; in the data active means inhibition above about 32%
GPR151 ag: human GPR151 activation. Q8TDV0. PathHunter beta-arrestin GPR151 cells, luminescence. activation, % at 11.2 µM. hit rate 1% among 650,000. AID 1508602; in the data active means activation above about 4.9%
Target sequence (Q8TDV0 whole entry, looked up): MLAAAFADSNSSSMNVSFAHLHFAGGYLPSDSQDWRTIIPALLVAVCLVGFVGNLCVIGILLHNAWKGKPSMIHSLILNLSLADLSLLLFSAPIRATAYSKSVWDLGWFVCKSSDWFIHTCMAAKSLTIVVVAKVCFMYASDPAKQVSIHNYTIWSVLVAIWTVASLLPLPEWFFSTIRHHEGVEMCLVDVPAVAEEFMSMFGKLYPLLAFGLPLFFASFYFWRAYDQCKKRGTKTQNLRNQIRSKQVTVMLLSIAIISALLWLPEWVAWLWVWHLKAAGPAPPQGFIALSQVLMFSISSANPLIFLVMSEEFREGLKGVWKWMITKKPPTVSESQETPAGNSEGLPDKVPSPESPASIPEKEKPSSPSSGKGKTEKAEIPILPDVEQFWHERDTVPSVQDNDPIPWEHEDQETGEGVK
Each line names hits and unclear results; the compound was inactive in the other large screens.

NC(=O)c1ccccc1Nc1cc(NC(=O)Cc2ccc(F)c(F)c2)ncc1Cl	TEAD-YAP inh 83.2
Cc1cc(C)c2c(CC(=O)NC3CCCC3)coc2c1	none
Cc1cc2[nH]c(=S)n(Cc3ccccc3Cl)c2cc1C	TEAD-YAP inh 49.6
CC1=NNC(=O)C1CCc1ccncc1 (configuration not stated)	none
O=C(NCCn1cc(SCC(=O)N2CCOCC2)c2ccccc21)c1ccc(F)cc1	TEAD-YAP inh 32
COC1CCN(C2CCN(c3ccc(NC(=O)CCc4ccccc4)cc3)CC2)CC1	none
Cc1ccc(S(=O)(=O)N2CCc3ccccc32)cc1C(N)=O	none
O=C(CCCc1c[nH]c2ccccc12)NNC(=O)COc1ccc(Br)cc1	none
C=CCOc1ccc(C(=O)N/N=C/c2cc([N+](=O)[O-])ccc2O)cc1	none
Cc1ccc(NC(=O)Cn2nc(C)n3cccc3c2=O)cc1C	none
COc1ccc(C(=O)OCCCC(=O)c2ccc(F)cc2)c(OC)c1	none
N/C(=N\O)c1ccc(Oc2ccc(Oc3ccc(/C(N)=N/O)cc3)cc2)cc1	TEAD-YAP inh 84
Cc1ccc(C(C)C)c(OCC(=O)N/N=C2\CCCC(=O)C2)c1	none
Cc1ccc(-c2nnc(Cc3ccc([N+](=O)[O-])cc3)o2)cc1	TEAD-YAP inh 61
Cc1cc(C(=O)NCc2ccc(Cl)cc2)no1	none
Cc1cccc(N2CCN(CC(=O)Nc3ccc(C(=O)O)cc3)CC2)c1C	none
Nc1ncnc(N2CCCCCC2)c1[N+](=O)[O-]	TEAD-YAP inh 49.3
NC(=O)c1ccccc1NC(=S)NC(=O)c1ccco1	none
CCSc1nnc(NC(=O)Cc2ccccc2[N+](=O)[O-])s1	none
COc1ccc(-c2cc(C(=O)Nc3ccc(OC)cc3OC)no2)cc1	none
Cn1c(/C=C/c2cccc(Oc3ccccc3)c2)c([N+](=O)[O-])c(=O)n(C)c1=O	TEAD-YAP inh 45
O=C(CSc1nc(=O)n(CCCO)c2c1CCC2)N1CCCC1	none
COc1cc(C(=O)NC2CCCC2)cc(OC)c1OC	none
Fc1cc(-c2nc(Nc3cccc(CN4CCOCC4)c3)ncc2F)cc(N2CCOCC2)c1	TEAD-YAP inh 91
COc1ccccc1C(=O)Nc1cccc(N2CCC(NCCc3cccs3)CC2)c1	TEAD-YAP inh 50.6
COc1ccccc1CN1CCCCCC1	none
Cc1ccc(NC(=O)c2ccccc2)s1	TEAD-YAP inh 57.3
CCOc1ccc(S(=O)(=O)Nc2ccc3nc(C)n(-c4ccc(F)cc4)c(=O)c3c2)c(OCC)c1	TEAD-YAP inh 49.8
O=C(Cn1cccc1)NCc1ccc(F)cc1	none
COCCNC(=S)N/N=C/c1ccc(N2CCOCC2)cc1	TEAD-YAP inh 64
COc1ccc(-c2noc(N(C)CC(=O)Nc3cccc(Cl)c3)n2)cc1	none
c1ccc(CCNc2ccc3ncc(-c4cccs4)n3n2)nc1	TEAD-YAP inh 80
O=C(CSc1ncccc1C(=O)O)Nc1ccc2c(c1)OCCO2	TEAD-YAP inh 63
CCn1c(SCC(=O)N2CCN(c3ccccc3)CC2)nnc1-c1ccc(N)cc1	none
Cn1nccc1C(=O)Oc1cccc(/C=N/NC(=O)c2ccccc2O)c1	TEAD-YAP inh 42
COc1ccc(C(=O)c2ccccc2F)cc1	none
COC(=O)c1nn(-c2ccc(C)c(C)c2)cc1O	TEAD-YAP inh 54
C/C(CC(=O)Nc1ccc(F)cc1F)=N\NC(=O)c1ccc(O)cc1	FBW7 act 2.1
CN(C)CCNC(=O)c1ccc(-c2cnc3c(Nc4ccc5[nH]ccc5c4)nccn23)cc1	TEAD-YAP inh 39
CCOC(=O)C1=C(C)NC2=C(C(=O)C(C(=O)OC)C(C)C2)C1c1ccc(C)cc1 (configuration not stated)	none
CC(=O)c1cccc(NC(=O)CSC2N=c3ccc([N+](=O)[O-])cc3=N2)c1 (configuration not stated)	MITF inh 71
Nc1c(C(=O)c2ccccc2)sc2nc3c(cc12)CCCC3	TEAD-YAP inh 39.8
O=C(c1ccc(N2CCC(NCc3ccc4nsnc4c3)CC2)cc1)N1CCOCC1	none
COc1ccc(C2CC(C(F)(F)F)n3ncc(C(=O)Nc4cccc(C)c4)c3N2)cc1OC (configuration not stated)	none
COc1ccc(C/C(N)=N/OC(=O)Cc2ccccc2)cc1	none
Cc1ccccc1OCC(=O)N/N=C/c1ccc(Br)s1	none
NC(=O)CSc1nc2ccccc2c(=O)n1-c1ccccc1C(F)(F)F	none
Cc1cc(C(=O)COC(=O)c2cccs2)c(C)n1Cc1cccs1	TEAD-YAP inh 52.7
COc1ccccc1Oc1ccc(C(N)=O)cc1[N+](=O)[O-]	none
OC(CNCCNCC(O)COc1ccccc1)COc1ccccc1 (configuration not stated)	none
C/C(CC(C)C)=N\NC(=O)c1nnn(-c2nonc2N)c1C	none
O=C(CCl)NCC1(c2ccccc2)CCCC1	TEAD-YAP inh 58
O=C(CSCc1ccc(Cc2ccc(CSCC(=O)Nc3ccccc3)cc2)cc1)Nc1ccccc1	TEAD-YAP inh 35
Cc1cc(NCc2cccc(C(F)(F)F)c2)nc(Nc2ccc(-n3ccnc3)cc2)n1	TEAD-YAP inh 50
O=C(NCC1CCC2(CCN(Cc3ccc4ncccc4c3)CC2)O1)C1CCCO1 (configuration not stated)	FBW7 act 2.1
Cc1cc(-c2ccccc2)n(-c2cc(Nc3cccc(F)c3)ncn2)n1	none
Cc1ccsc1CN1CCC(C(=O)N2CCCC(C)C2)CC1 (configuration not stated)	none
CCN(CC)c1ccc(/C=C2/C(=O)NC(=S)N(Cc3ccco3)C2=O)cc1	MITF inh 75
O=C(Nc1ccccc1)N1CCC2(CC1)NCCc1c2[nH]c2ccc(Cl)cc12	TEAD-YAP inh 46
CCCCNc1nc(SCC(=O)NCc2ccc(C)cc2)nc2ccccc12	none
CCN(CC)CCNc1nc2cc(OC)c(OC)cc2c2nc(-c3ccccc3)nn12	TEAD-YAP inh 54.4
COC(=O)c1ccc(Cl)c(NS(=O)(=O)c2ccc(C)cc2)c1	TEAD-YAP inh 57
CN1CCN(c2cccc(-c3ccnc(Nc4ccc(-n5ccnn5)cc4)n3)c2)CC1	TEAD-YAP inh 68.0
COCc1cc(CN2CCN3C(=O)[C@H](Cc4ccc(O)cc4)NC(=O)[C@H]3C2)ccc1OC	none
Cc1ccc(-n2ncc3c(N4CCOCC4)ncnc32)cc1Cl	TEAD-YAP inh 92.4
C[n+]1ccccc1/C=C\c1ccccc1O	none
N#CC1=C(N)N(c2cccc([N+](=O)[O-])c2)C2=C(C(=O)CCC2)C1c1ccccc1 (configuration not stated)	none
Cc1nc(-c2coc3cc(O)ccc3c2=O)cs1	TEAD-YAP inh 34
O=C(Nc1ccc2[nH]ncc2c1)c1ccc(OC2CCCN(Cc3ccccc3)C2)nc1 (configuration not stated)	none
CCCNC(=O)c1cc(-c2cccc(O)c2)on1	TEAD-YAP inh 53
Cc1ccc(NC(=O)c2sc3nc4c(cc3c2N)C(=O)CCC4)cc1C	TEAD-YAP inh 65
CCOC(=O)c1c(C)[nH]c(C(=O)N/N=C\c2ccc([N+](=O)[O-])cc2)c1C	TEAD-YAP inh 41.4
COc1cc(C=C2C(=O)NC(=O)NC2=O)ccc1OCc1cccc(C(=O)O)c1	TEAD-YAP inh 81

Screening results from PubChem BioAssay.
